The text below walks through data of PubChem BioAssay (NCI).

Compounds without any hit were thinned out: in the full panel of roughly 83,000, 20% have a hit.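 Plates (96-well) were seeded with cells, treated with compound at one concentration, and incubated for 48 hours before percent growth was determined.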 Unmarked numbers belong to inactive results. Calls of active or inactive are those of the source. How the source made its calls: active means growth percent below 10; inactive means the rest.

Some test systems named below: DU-145 prostate; K-562 leukemia; MALME-3M melanoma; MDA-MB-231 breast; RXF 393 renal; SF-268 CNS; SF-295 CNS; SF-539 CNS; UACC-257 melanoma; M14 melanoma.
Holding throughout (test): NCI-60 one-dose screen, 48 h (100 = growth as untreated, 0 = no growth, -100 = all killed)
Common to all, as to details: 10 µM

Regarding `O=S(=O)(Oc1ccc(-c2ccc3sccc3c2)cc1)c1ccc(F)cc1`, the growth in the test with DU-145 prostate is 104%; in the test with K-562 leukemia it was 78.7%; with MALME-3M melanoma, 106%; with MDA-MB-231 breast, 108%; in the test on RXF 393 renal, 110%; in the test on SF-268 CNS, 108%. Further, the growth with SF-295 CNS was 96.4%; in the test on SF-539 CNS it was 110%; in the test on UACC-257 melanoma, 106%; in the test on M14 melanoma, 113%.
`O=C(CCl)Nc1ccc(Cc2ccc(NC(=O)CCl)cc2)cc1`: the growth in the test on DU-145 prostate is 32.3%; in the test with K-562 leukemia, 0.772% (active); with MALME-3M melanoma, -67.5% (active); in the test on MDA-MB-231 breast it was -15.8% (active); with RXF 393 renal, -50.7% (active); in the test with SF-268 CNS, 10.1%. The growth in the test with SF-295 CNS was 70.1%; in the test on SF-539 CNS, -87.7% (active); with UACC-257 melanoma it was 16.3%; with M14 melanoma, -35.3% (active).
Take `O=C1/C(=C/c2ccc3c(c2)OCO3)SC(=S)N1C1c2ccccc2Oc2ccccc21`: the growth in the test on DU-145 prostate was 99.7%; in the test on K-562 leukemia, 99.5%; in the test on MALME-3M melanoma, 80.1%; in the test with MDA-MB-231 breast it was 96%; in the test with RXF 393 renal, 103%; in the test with SF-268 CNS, 98.1%. The growth with SF-295 CNS is 97.8%; in the test on SF-539 CNS, 94.3%; with UACC-257 melanoma, 112%; in the test on M14 melanoma it was 93.5%.
For the molecule `Cc1cc(SC#N)cc(C(C)(C)C)c1O`, the growth with DU-145 prostate was 110%; with K-562 leukemia, 91.3%; in the test with MALME-3M melanoma it was 85.8%; with MDA-MB-231 breast, 113%; with RXF 393 renal it was 118%; in the test on SF-268 CNS, 103%. In addition, the growth with SF-295 CNS was 102%; in the test with SF-539 CNS it was 95.6%; with UACC-257 melanoma it was 94.1%; in the test on M14 melanoma, 90.3%.
Turning to `Brc1ccc2c(c1)-c1ccccc1C1=NCCN12`, the growth was -21.1% (active) in the test with DU-145 prostate; 4.71% (active) in the test on K-562 leukemia; -31.5% (active) in the test on MALME-3M melanoma; -7.62% (active) in the test with MDA-MB-231 breast; -62.6% (active) with RXF 393 renal; -2.39% (active) in the test on SF-268 CNS. Also, the growth was -50.7% (active) with SF-295 CNS, -1.45% (active) in the test on SF-539 CNS, -23.9% (active) with UACC-257 melanoma and -51.8% (active) with M14 melanoma.
Turning to `O=C(O)COc1c(Cl)cc([N+](=O)[O-])cc1Cl`, the growth is 111% in the test on DU-145 prostate; 92.2% in the test on K-562 leukemia; 97.1% with MALME-3M melanoma; 117% in the test with MDA-MB-231 breast; 102% in the test with RXF 393 renal; 96.5% in the test with SF-268 CNS. In addition, the growth with SF-295 CNS was 100%; in the test with SF-539 CNS, 99.5%; with UACC-257 melanoma it was 79.7%; with M14 melanoma, 88.7%.
For `CCN(CC)CCCOc1cccc2c1C(=O)c1cccc(OCCCN(CC)CC)c1C2=O`, the growth in the test on DU-145 prostate is 38.4%; in the test with K-562 leukemia, 16.1%; in the test with MALME-3M melanoma it was 39.9%; in the test with MDA-MB-231 breast, 35.5%; with RXF 393 renal, 31.2%; with SF-268 CNS, 44.3%. The growth is 45.2% in the test on SF-295 CNS, 40.2% with SF-539 CNS, 47.9% in the test with UACC-257 melanoma and 48.1% in the test on M14 melanoma.
`COc1cc(/C=C2\CCCC3=C2N=C2SC(C)=CN2C3c2cc(OC)c(OC)c(OC)c2)cc(OC)c1OC` (stereo not given): the growth is -26.9% (active) in the test on DU-145 prostate; 20.4% in the test with K-562 leukemia; 4.83% (active) in the test with MALME-3M melanoma; 18.9% in the test with MDA-MB-231 breast; -71.9% (active) in the test on RXF 393 renal; 14.7% in the test on SF-268 CNS. Also, the growth with SF-295 CNS is 2.48% (active); with SF-539 CNS it was 7.53% (active); with UACC-257 melanoma, -27% (active); with M14 melanoma, 2.47% (active).
On to `NNC(=O)Oc1c(Cl)cc(Cl)cc1[N+](=O)[O-]`, for which the growth in the test on DU-145 prostate was 103%; in the test on K-562 leukemia it was 102%; in the test with MALME-3M melanoma, 94.4%; with MDA-MB-231 breast, 113%; in the test with RXF 393 renal, 113%; in the test with SF-268 CNS, 102%. In addition, the growth with SF-295 CNS was 103%; with SF-539 CNS, 105%; in the test with UACC-257 melanoma, 104%; with M14 melanoma, 101%.
`COc1cc2c(cc1NC(=O)C(Cl)Cl)-c1ccc(NC(=O)C(Cl)Cl)cc1C2`: the growth with DU-145 prostate is -68.4% (active); in the test with K-562 leukemia, 20.7%; with MALME-3M melanoma, 115%; with MDA-MB-231 breast it was -18% (active); in the test on RXF 393 renal, -59.2% (active); in the test on SF-268 CNS it was -31.2% (active). Further, the growth in the test on SF-295 CNS is -12.8% (active); in the test with SF-539 CNS, -14.9% (active); in the test on UACC-257 melanoma, -13.1% (active); in the test with M14 melanoma it was 69.8%.
For `Cc1c(Cl)cccc1NC(=O)CN1CCOCC1`, the growth with DU-145 prostate was 102%; in the test with K-562 leukemia, 91.6%; in the test on MALME-3M melanoma, 92.6%; with MDA-MB-231 breast, 106%; with RXF 393 renal it was 117%; in the test with SF-268 CNS, 97.1%. Moreover, the growth with SF-295 CNS is 99.3%; with SF-539 CNS it was 106%; with UACC-257 melanoma, 108%; in the test on M14 melanoma it was 94.9%.
As for `COc1ccc(C2=Cn3c(CCC(=O)c4nc5ccccc5[nH]4)nnc3SC2)cc1`, the growth is 97.7% in the test with DU-145 prostate; 3.14% (active) in the test on K-562 leukemia; 102% in the test with MALME-3M melanoma; 92.2% with MDA-MB-231 breast; 112% in the test with RXF 393 renal; 107% with SF-268 CNS. Besides, the growth in the test on SF-295 CNS is 83.7%; with SF-539 CNS it was 92%; with UACC-257 melanoma, 107%; in the test with M14 melanoma, 111%.
For the molecule `COc1ccc(-c2nn(-c3cccc(Cl)c3)cc2-c2nc(N)[nH]c(=O)c2C#N)cc1`, the growth in the test with DU-145 prostate was 102%; in the test on K-562 leukemia, 28.3%; in the test with MALME-3M melanoma, 37.4%; in the test with MDA-MB-231 breast, 62.9%; with RXF 393 renal, 63.4%; in the test on SF-268 CNS, 68.8%. Moreover, the growth in the test on SF-295 CNS is 38.6%; in the test on SF-539 CNS it was 75.6%; in the test on UACC-257 melanoma, 94%; in the test with M14 melanoma it was 55.8%.
Regarding `O=C(CNc1nnc(-c2cccnc2SCc2ccccc2)s1)Nc1nc(Cl)cc(Cl)n1`, the growth in the test on DU-145 prostate was 100%; in the test on K-562 leukemia, 109%; in the test with MALME-3M melanoma it was 98.8%; with MDA-MB-231 breast it was 104%; in the test with RXF 393 renal, 124%; in the test with SF-268 CNS, 91.5%. In addition, the growth in the test on SF-295 CNS was 103%; in the test with SF-539 CNS, 110%; with UACC-257 melanoma, 157%; in the test with M14 melanoma it was 106%.
